According to PubChem BioAssay AID588579 (National Center for Advancing Translational Sciences (NCATS), 2011):
Values joined by “and” are separate entries in the source; they are usually repeats but may differ in a detail not shown here. Identical values can stand only once. Screen size: about 400,000 compounds; about 2,200 (0.55%) were called active. About 1% were inconclusive and are not listed. This is one part of a sample in which actives are shown more often than they occur. Calls come from the whole dose curve; as a rule, active = well fitted inhibition curve with a large enough effect; inconclusive = small, poorly fitted or top-dose-only effect, or another doubt; inactive = no such curve, though single readings can be large or run the other way. A structure can be active in one record and inactive in another.

molecular target: DNA polymerase kappa (Homo sapiens) (UniProt Q9UBT6); assay: qHTS for Inhibitors of Polymerase Kappa; details: purified Pol kappa, fluorescent DNA synthesis assay, 10 min; series mostly up to 60.1 µM; activity, negative = inhibition: at the top concentration
Sequence (Q9UBT6 whole entry, looked up): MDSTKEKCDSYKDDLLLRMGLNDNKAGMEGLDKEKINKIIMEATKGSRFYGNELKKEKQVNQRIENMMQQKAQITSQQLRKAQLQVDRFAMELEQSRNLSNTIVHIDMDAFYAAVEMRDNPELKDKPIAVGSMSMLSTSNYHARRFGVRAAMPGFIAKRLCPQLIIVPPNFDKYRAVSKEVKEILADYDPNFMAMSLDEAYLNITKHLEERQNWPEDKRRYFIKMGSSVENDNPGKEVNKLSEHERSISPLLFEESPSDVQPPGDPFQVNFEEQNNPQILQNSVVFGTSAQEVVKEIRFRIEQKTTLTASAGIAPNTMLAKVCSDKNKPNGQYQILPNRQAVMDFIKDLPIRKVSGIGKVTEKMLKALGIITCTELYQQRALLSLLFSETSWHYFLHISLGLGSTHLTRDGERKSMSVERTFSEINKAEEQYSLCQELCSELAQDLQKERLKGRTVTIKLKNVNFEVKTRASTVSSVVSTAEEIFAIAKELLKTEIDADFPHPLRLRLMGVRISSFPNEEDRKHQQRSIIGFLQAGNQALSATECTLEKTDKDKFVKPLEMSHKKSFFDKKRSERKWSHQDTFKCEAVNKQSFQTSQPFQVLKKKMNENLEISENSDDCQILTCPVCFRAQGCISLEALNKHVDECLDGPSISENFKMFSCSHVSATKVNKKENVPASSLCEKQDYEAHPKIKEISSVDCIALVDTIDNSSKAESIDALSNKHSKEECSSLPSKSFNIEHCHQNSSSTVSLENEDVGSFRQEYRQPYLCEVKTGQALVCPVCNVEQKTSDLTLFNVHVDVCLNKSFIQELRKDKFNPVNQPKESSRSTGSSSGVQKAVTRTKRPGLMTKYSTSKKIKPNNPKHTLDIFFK
Procedure: The processing and repair of DNA interstrand crosslinks (ICL) in eukaryotic cells are extremely complex, potentially involving multiple DNA repair and damage tolerance pathways, including homologous recombination, nucleotide excision repair, translesion synthesis (TLS), and cell cycle checkpoints.
To that end, in a collaboration between the Oregon Health & Science University and the NIH Chemical Genomics Center a 1536-well high-throughput screen was developed. This fluorescent screen was assayed against the NIH Molecular Libraries Small Molecule Repository (MLSMR) to discover inhibitors of Pol Kappa.
NIH Chemical Genomics Center [NCGC]
NIH Molecular Libraries Probe Centers Network [MLPCN]
Assay Submitter (PI): Stephen Lloyd, Oregon Health & Science University
Three microliters of reagents (buffer in column 3 and 4 as negative control and 10 nM Pol kappa in columns 1, 2, and 5-48) were dispensed into a 1536-well black solid-bottom plate. Compounds (23 nL) were transferred via Kalypsys pin tool equipped with 1536-pin array. The plates were then incubated for 15 min at room temperature, and 1 uL substrate (50 nM final concentration) were then added to start the reaction and kinetically read twice at 0 min and 10 min on the Viewlux reader
% is set by controls: 0 for no effect and ±100 for the full control effect; potency is the fitted concentration of half-maximal effect.

Compound | Potency | activity, negative = inhibition
CCCCCCCCc1[se]c2ccccc2c1Br | – | -2.11% (inactive)
CCCCC/C=C\C/C=C\C/C=C\C/C=C\CCCCCC(=O)NCCO | – | 2.79% [at 19.4 µM] (inactive)
O=C1CC(=O)N(Cc2ccccc2)C(=O)N1CCCCCCN1C(=O)CC(=O)N(Cc2ccccc2)C1=O | 22.4 µM (active) | –
c1ccc(N2CC[C@@]3(CCCNC3)C2)nc1 | – | 8.04% (inactive)
CN(C)[C@@H]1C(=O)C(C(N)=O)=C(O)[C@@]2(O)C(=O)C3=C(O)c4c(O)cccc4[C@@](C)(O)C3CC12 (some centres undefined) | – | -10.9% (inactive)
C=CCSSCC=C | – | -7.05% (inactive)
CN[C@@H]1C[C@H]2O[C@@](C)([C@@H]1OC)n1c3ccccc3c3c4c(c5c6ccccc6n2c5c31)C(=O)NC4 | inactive | –
O=C1CCc2cccc3c2N1CC3 | – | -11.9% [at 12 µM] (inactive)
ClCCN(CCCl)c1ccc(C=Nc2ccc(/C=C/c3ccnc4ccccc34)cc2)cc1 | – | -11.1% [at 107 µM] (inactive)
CN1CCN(C(=O)O[C@@H]2c3nccnc3C(=O)N2c2ccc(Cl)cn2)CC1 | – | -8.72% [at 19.4 µM] (inactive)
NCCCCC(N)C(=O)O (centres undefined) | inactive | –
CC(CCC(=O)O)C1CCC2C3C(O)C[C@@H]4CC(O)CC[C@@]4(C)C3CC[C@@]12C (some centres undefined) | – | -1.37% (inactive)
C/C(=C\C=C/[C@@H](C)C(=O)O)[C@H]1CN[C@H](C(=O)O)[C@@H]1CC(=O)O | – | -13.7% [at 19.4 µM] (inactive)
C[C@@]12CCC3C(CC[C@@H]4CC(O)CC[C@@]34C)C1CCC2O (some centres undefined) | – | 2.74% (inactive)
N#Cc1cc(Br)c(O)c(Br)c1 | – | 12.6% (inactive)
COc1ccc2[nH]cc(CCNCc3ccc(Br)cc3)c2c1 | – | 2.66% [at 19.4 µM] (inactive)
Cc1cc(/C=C2/C(=O)NC(=O)N(Cc3ccco3)C2=O)c(C)n1-c1ccc(C(=O)O)cc1 | 50.1 µM (active) | –
CCCN(C/C=C/I)C1CCc2ccc(O)cc2C1 (centres undefined) | – | -4.88% [at 19.4 µM] (inactive)
N[C@H](Cc1o[nH]c(=O)c1Cl)C(=O)O | – | -6.05% [at 19.4 µM] (inactive)
c1ccc(CCCCN2CCC(c3ccccc3)CC2)cc1 | inactive | –
CC(C)(O)c1[se]c2ccccc2c1I | – | -19.7% [at 107 µM] (inactive)
CCN1C[C@]2(C)CC[C@H](O)[C@@]34[C@@H]5CC6[C@@H](OC)C[C@@](O)([C@@H]5[C@@H]6O)[C@H](C[C@@H]23)[C@H]14 | – | -3.02% [at 12 µM] (inactive)

Compound | Potency | activity, negative = inhibition
CN=C(NC#N)NCCSCc1nc[nH]c1C | inactive and 28.2 µM (active) | –
C[C@@H]1C[C@H]2CC[C@H](O2)[C@H](C)C(=O)O[C@@H](C)C[C@@H]2CC[C@@H](O2)[C@@H](C)C(=O)O[C@H](C)C[C@H]2CC[C@H](O2)[C@H](C)C(=O)O[C@@H](C)C[C@@H]2CC[C@@H](O2)[C@@H](C)C(=O)O1 | – | 6.33% (inactive)
COc1cccc(N2C(=O)NC(=O)/C(=C\c3ccc([N+](=O)[O-])s3)C2=O)c1 | 25.1 µM (active) | –
Cc1c(C(=O)O)cccc1-n1c(C)cc(/C=C2\C(=O)NC(=O)N(c3ccc4c(c3)OCO4)C2=O)c1C | 44.7 µM (active) | –
CC(C)(c1ccc(OC[C@@H]2CO2)cc1)c1ccc(OC[C@H]2CO2)cc1 | – | -11.1% [at 19.4 µM] (inactive)
C[C@H]1C/C=C/[C@@H]2[C@@H]3O[C@]3(C)[C@@H](C)[C@H]3[C@H](Cc4ccccc4)NC(=O)[C@]32OC(=O)O/C=C/[C@](C)(O)C1=O | – | -10.2% [at 12 µM] (inactive)
CC[N+](C)(CC)CCC[n+]1c(-c2ccccc2)c2cc(N)ccc2c2ccc(N)cc21 | 6.31 µM (active) | –
C=CCN1CCC2(C)c3cc(O)ccc3CC1[C@@H]2C (some centres undefined) | – | 7.6% [at 19.4 µM] (inactive)
CC[C@@H]1CN2CC[C@@H]1C[C@H]2[C@H](O)c1ccnc2ccc(OC)cc12 | – | -10.2% [at 19.4 µM] (inactive)
CCN1C[C@]2(COC)C(O)C[C@H](OC)[C@@]34C5C[C@]6(O)C(OC)C(O)[C@](OC(C)=O)(C5C6OC(=O)c5ccccc5)C(C(OC)C23)C14 (some centres undefined) | – | 2.42% (inactive)
O=C(N/N=C/c1ccc([N+](=O)[O-])o1)c1cc([N+](=O)[O-])cc([N+](=O)[O-])c1O | – | -2.87% [at 19.4 µM] (inactive)
N[C@H](C(=O)O)c1cc(=O)[nH]o1 | – | -6.61% [at 19.4 µM] (inactive)
COC1CC(OC2CC[C@@]3(C=O)C4CC[C@]5(C)C(C6=CC(=O)OC6)CC[C@@]5(O)C4CC[C@]3(O)C2)OC(C)C1O (some centres undefined) | – | -7.19% (inactive)
CN1[C@@H]2CC[C@H]1CC(OC(=O)c1cc(Cl)cc(Cl)c1)C2 (some centres undefined) | – | -5.99% [at 19.4 µM] (inactive)
Fc1ccc(C(OCCN2CCN(C/C=C\c3ccccc3)CC2)c2ccc(F)cc2)cc1 | – | -16.7% [at 19.4 µM] (inactive)
O=C1NC(=O)N(c2ccccc2)C(=O)/C1=C/c1ccc([N+](=O)[O-])s1 | 31.6 µM (active) | –
CO[C@H]1[C@@H](O)[C@@H](C)O[C@H](O[C@H]2[C@H](Oc3cccc4c(O)c5c(=O)oc6ccc(C)c7c(=O)oc(c34)c5c67)O[C@H](C)[C@H](O)[C@@H]2O)[C@@H]1O | 35.5 µM (active) | –
C[C@@]12CC[C@H]3[C@@H](CC[C@]4(O)C[C@H](O)CC[C@@]34C=O)[C@]1(O)CC[C@@H]2C1=CC(=O)OC1 | – | -6.33% [at 12 µM] (inactive)
CC(=O)OC1C2CCC3C1(CC(O)[C@@]1(O)[C@@H](CC(O)C1(C)C)[C@]3(C)O)C[C@@]2(C)O (some centres undefined) | – | 0.942% (inactive)
CN(C)C[C@H]1CCCC[C@]1(O)c1cccc(O)c1 | – | 15.6% (inactive)
O=C(Nc1cccc(F)c1)N1CC[C@@]2(CCCN(C(=O)Oc3ccccc3)C2)C1 | – | -3.75% (inactive)
c1ccc2sc(SNC3CCCCC3)nc2c1 | – | -5.44% (inactive)

Compound | Potency | activity, negative = inhibition
Nc1ccc(-c2ccc(N)c(N)c2)cc1N | – | 11.1% (inactive)
CC[C@]1(O)C(=O)OCc2c1cc1n(c2=O)Cc2cc3ccccc3nc2-1 | – | -8.67% [at 19.4 µM] (inactive)
COc1ccc(C2Oc3c(I)c(OC)cc(OC)c3CC2O)cc1OC (centres undefined) | – | 1.84% (inactive)
C[C@]12CC[C@@H]3c4ccc(O)cc4C[C@@H](CCCCCCCCCS(=O)CCCC(F)(F)C(F)(F)F)C3[C@@H]1CC[C@@H]2O (some centres undefined) | – | -16.9% (inactive)
CC(=O)[O][Sn]([c]1ccccc1)([c]1ccccc1)[c]1ccccc1 | – | 4.82% (inactive)
Cc1cccc2c3c(ccc12)C1=C(C(=O)C3=O)C(C)CO1 (centres undefined) | 20 µM (active) | –
CN(C)C1C(=O)C(C(N)=O)=C(O)[C@@]2(O)C(=O)C3=C(O)c4c(O)cccc4[C@@](C)(O)C3C[C@@H]12 (some centres undefined) | – | -12% [at 19.4 µM] (inactive)
CCCCCCCCCCCCN=C(N)N | – | 23.6% (inactive)
COC([CH2][Hg])CNC(=O)c1ccccc1OCC(=O)O (centres undefined) | – | 4.39% [at 19.4 µM] (inactive)
NC[C@H](O)c1ccc(O)cc1 | – | -4.18% [at 12 µM] (inactive)
c1ccc(CN2CC[C@@]3(CCCNC3)C2)cc1 | – | -4.77% (inactive)
N#CC(C#N)=Cc1cc(O)c(O)c([N+](=O)[O-])c1 | 2.82 µM (active) | –
CC(C)(C)c1ccc(CN2C(=O)CN=C(c3ccccc3)c3ccccc32)cc1 | – | -14.9% [at 107 µM] (inactive)
C[C@@H]1C[C@@H]2O[C@H]2/C=C\C=C\C(=O)Cc2c(Cl)c(O)cc(O)c2C(=O)O1 | 39.8 µM (active) | –
CC1=CC(=O)C2=C(C)C[C@H](O)[C@H]3[C@H](C)C(=O)O[C@@H]3C12 (some centres undefined) | – | -5.66% [at 19.4 µM] (inactive)
C[C@]12O[C@H](C[C@@]1(O)C(=O)O)n1c3ccccc3c3c4c(c5c6ccccc6n2c5c31)CNC4=O | – | -9.21% (inactive)
CCN(CC)c1nc(C)cc(OP(=S)(OC)OC)n1 | – | 14.8% (inactive)
CC(C)(Cc1c[nH]c2ccc(Cl)cc12)NCCOc1ccccc1OCC1CC1 | inactive | –
CO[C@@H]1C[C@@H](C[C@H]2CC[C@H](C)[C@@H]([C@@H](C)C(=O)O)O2)O[C@]2(O[C@](C)([C@H]3CC[C@@](C)(C4OC([C@H]5O[C@@](O)(CO)[C@H](C)C[C@@H]5C)C[C@@H]4C)O3)C[C@H]2C)[C@@H]1C (some centres undefined) | – | 0.283% [at 19.4 µM] (inactive)
COc1ccc(N2C(=O)/C(=C/c3ccco3)C(=O)NC2=S)cc1 | 4.47 µM (active) | –
